# Bioassay records deposited in PubChem BioAssay by National Center for Advancing Translational Sciences (NCATS).
# G9a inh: qHTS Assay for Inhibitors of Histone Lysine Methyltransferase G9a; AID 504332, 2011; 8.8% of 350,000 active; Potency, µM (titrated, usually from 102 µM), actives largely listed as inhibitors; G9a H3K9 monomethylation, AlphaScreen, 2 h; Histone-lysine N-methyltransferase EHMT2 (Homo sapiens), Q96KQ7; also: nearly all actives have a fitted effect of over 75% in size
# Target sequence (Q96KQ7 913-1193 limits assumed): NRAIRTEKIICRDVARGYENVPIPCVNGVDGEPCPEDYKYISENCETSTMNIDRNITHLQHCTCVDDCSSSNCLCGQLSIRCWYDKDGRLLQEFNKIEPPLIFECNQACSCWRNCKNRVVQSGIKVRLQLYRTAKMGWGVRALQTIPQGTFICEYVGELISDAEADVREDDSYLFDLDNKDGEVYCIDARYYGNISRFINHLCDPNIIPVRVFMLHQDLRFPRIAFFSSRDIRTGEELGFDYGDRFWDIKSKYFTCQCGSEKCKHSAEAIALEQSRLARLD
#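 AlphaScreen detection with an anti-monomethyl H3K9 antibody quantified product after a 2 h room-temperature reaction containing 500 nM biotinylated H3K9 peptide, 20 µM SAM and 20 nM enzyme, which had been preincubated 15 min with compound.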
# Sfp PPTase inh: qHTS Assay for Inhibitors of Bacillus subtilis Sfp phosphopantetheinyl transferase (PPTase) | Biochemical Sfp PPTase activity, qHTS | Potency, µM, most hits filed as inhibitors | 3.5% of 310,000 active;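 also: the enzyme is Sfp with the accession as filed and its product quenches rhodamine fluorescence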
#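 Step 1, compound plus 15 nM Sfp-PPTase, 15 min, room temperature. Step 2, add rhodamine-CoA (5 uM) and BHQ-2-YbbR (12.5 uM). Step 3, read 525/598 nm fluorescence at 0 and 30 min.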
# ALOX12 inh: Primary qHTS assay for inhibitors of human arachidonate 12S-lipoxygenase (ALOX12): Round 2. Potency, µM (top dose mostly 108 µM), most hits filed as inhibitors. 1.1% of 580,000 active. Polyunsaturated fatty acid lipoxygenase ALOX12 (Homo sapiens), P18054. AID 1671190, 2021. purified 12hLO, xylenol orange hydroperoxide absorbance
#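 Hydroperoxide product was detected by ferrous iron/xylenol orange as the 573 to 405 nm absorbance ratio. Arachidonic acid at 40 uM (final) was turned over for 30 min at room temperature by 150 nM human 12hLO, pH 7.0 Hepes buffer, after 15 min compound preincubation.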
# VDR inh: Inhibitors of the vitamin D receptor (VDR): qHTS; 0.93% of 400,000 active; VDR-SRC2-3 peptide fluorescence polarization, 2 h; Potency, µM, actives largely listed as inhibitors; Vitamin D3 receptor (Homo sapiens), P11473
# Target sequence (P11473 whole entry, looked up): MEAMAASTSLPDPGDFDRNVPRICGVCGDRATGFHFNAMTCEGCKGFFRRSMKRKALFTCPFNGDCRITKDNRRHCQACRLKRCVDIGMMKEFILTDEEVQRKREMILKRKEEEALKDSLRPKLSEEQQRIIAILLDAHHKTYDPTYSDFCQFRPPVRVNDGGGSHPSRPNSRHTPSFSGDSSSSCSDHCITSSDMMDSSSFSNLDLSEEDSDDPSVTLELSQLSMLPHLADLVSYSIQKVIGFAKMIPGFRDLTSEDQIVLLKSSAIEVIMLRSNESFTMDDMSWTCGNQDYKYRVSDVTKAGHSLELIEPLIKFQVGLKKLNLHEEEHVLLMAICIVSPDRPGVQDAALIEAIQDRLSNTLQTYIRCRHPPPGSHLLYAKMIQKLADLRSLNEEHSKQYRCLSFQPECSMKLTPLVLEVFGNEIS
#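 Fluorescence polarization assay measuring small-molecule disruption of VDR binding to the coregulator peptide SRC2-3. Compounds were pin-transferred (23 nl) into the reagent mix and incubated 2 h at room temperature before reading.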
# GRP78 ERSR act: qHTS for Inducers of the Endoplasmic Reticulum Stress Response (ERSR) in Human Glioma: qHTS; U87-MG GRP78 promoter luciferase reporter, 16 h; Potency, µM, actives largely listed as activators; 0.02% of 420,000 active; also: series mostly up to about 76 µM; nearly all actives have a fitted effect of over 35% in size
#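 Stably transfected U87-MG human glioma cells carrying a GRP78-based luminescent sensor were seeded at 1000 cells/well, pin-dosed with compounds and incubated 16 h. Luciferase reagent was then added, and end-point luminescence was read after 10 min at room temperature.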
# Hits are given with their value; . = inactive; ? = inconclusive; / = no result shown; ! = not active in a repeat; [ ] = another dose, or the depositor's remark. The full list was thinned out, with hits kept by preference. Calls follow the shape of the dose curve; as a rule, active = well fitted curve in the direction sought with a large enough effect; inconclusive = small, poorly fitted or top-dose-only effect, or another doubt; inactive = no such curve, though single readings can be large; an effect the other way counts as inactive or inconclusive.
SMILES,G9a inh,Sfp PPTase inh,ALOX12 inh,VDR inh,GRP78 ERSR act
COc1cccc(C(=O)N2CCCC(Nc3ccc(C)c(C)c3)C2)c1 (configuration not stated),22µM,.,?,.,.
CC(=O)Nc1ccc2nc(NC(=O)c3cccs3)sc2c1,45µM,.,.,.,.
CCC1CCCCN1C/C=C/c1ccccc1[N+](=O)[O-] (configuration not stated),8.9µM,.,.,.,.
Cc1ccc(NC(=S)NNC(=O)c2ccc(N3CCOCC3)c([N+](=O)[O-])c2)cc1Cl,22µM,.,?,.,.
COc1ccc(-c2ccccc2NC(=O)C2CCCN(Cc3c(O)cccc3OC)C2)cc1 (configuration not stated),/,/,.,/,/
CN(Cc1ccccc1)c1cc2c(c3c1ccn3C)C1CCC2C1 (configuration not stated),/,/,?,/,.
Cc1cc2n(CC(O)COc3ccc(Cl)cc3)c(=O)c3ccccc3n2n1 (configuration not stated),/,/,.,/,/
Nc1nccnc1C(=O)NCc1ncc(-c2ccccc2)o1,/,/,.,/,/
CCC(C)NC(=O)NCc1c(-n2cccc2)sc2c1CCN(C)C2 (configuration not stated),/,/,.,/,/
NNC(=O)c1oc2nc(-c3ccc(Cl)cc3)cc(-c3ccccc3)c2c1N,.[2.33 µM],.,.,.,.
CN(CCCC(=O)Nc1ccc(Br)cc1F)S(=O)(=O)c1ccccc1,35µM,.,?,.,.
Cc1cccc(NC(=O)CN2C(=O)N/C(=C/c3ccc(-c4cccc(C(=O)O)c4C)o3)C2=O)c1,?,31.6µM,?,.,.
COc1ccc(CCN(C)C(=O)c2cc(-c3ccccc3)nc3ccccc23)cc1OC,40µM,.,.,.,.
CC1(CNc2ccccc2)COc2ccc(C(=O)Nc3ccc4[nH]ccc4c3)cc2N1 (configuration not stated),/,/,.,/,/
Cc1sc2ncnc(SCc3ccc(C(=O)O)cc3)c2c1C,45µM,.,.,.,.
C[C@@H](NC(=O)Nc1ccccc1)c1onc(-c2ccc(F)cc2)c1C(=O)O,/,/,63µM,/,/
COc1ccccc1-c1nc(SCC(=O)Nc2ccccc2F)n[nH]1,.,.,.,.,.
CC(=O)Nc1ccc(NS(=O)(=O)c2ccc3c(c2)oc(=O)n3C)cc1,.,.,8.9µM,.,.
COc1ccc(C(=O)NCC(c2ccc(N(C)C)cc2)N2CCc3ccccc32)cc1 (configuration not stated),10µM,/,.,.,.
CCCSc1nc2c(c(=O)[nH]c(=O)n2C)n1CCOCC,/,/,.,/,/
CSc1ccc(C2=NN(S(C)(=O)=O)C(c3ccc4nccnc4c3)C2)cc1 (configuration not stated),/,/,.,/,/
CCOc1ccc(S(=O)(=O)N(CC(=O)N/N=C/c2ccc(-c3ccc([N+](=O)[O-])cc3)o2)c2ccccc2)cc1,1.6µM,.,32µM,.,.
CCOC(=O)c1c(NC(=O)COc2cccc(C)c2C)sc(C(C)=O)c1C,.,/,.,.,.
Cc1ccc(NC(=O)c2ccc(NC(=O)C3=CSCCO3)cc2)cc1C,/,/,.,/,/
COc1cccc(CNC(=O)c2ccc(N3CCOCC3)c(NC(=O)Nc3cc(F)ccc3F)c2)c1,/,/,.,/,/
SMILES,G9a inh,Sfp PPTase inh,ALOX12 inh,VDR inh,GRP78 ERSR act
C=CCc1ccc(OCCCCN2CCC(C)CC2)c(OC)c1,?,.,.,.,.
COc1ccc(C(C)NC(=O)Cn2c(C)cc3nc4n(c(=O)c32)CCCC4)cc1 (configuration not stated),/,/,50µM,/,/
CCCCn1cnc2c([nH]c3ccccc32)c1=O,.[0.501 µM],.,.,.,.
Cc1ccnc(NC(c2ccccc2F)c2ccc3cccnc3c2O)c1 (configuration not stated),?,/,22µM,?,.
CCOC(=O)c1c(C)n(-c2ccc(C)cc2)c2c(C(C(C)=O)C(=O)O)c(Br)c(O)c(O)c12 (configuration not stated),?,0.89µM,.,.,.
O=C(/C=C/c1ccco1)c1ccccc1,/,/,15.8µM,/,/
Cc1c(CCO)sc[n+]1CCc1ccccc1,/,/,/,/,.
Cc1ccc2c(c1)OC=CC(C(=O)Nc1ccc(Cl)c(Cl)c1)=C2,/,/,.,/,/
O=S(=O)(NCc1ccc(F)cc1)c1ccc2[nH]c3c(c2c1)CCCCC3,8.91µM,/,?,.,.
C[C@@H]1NC(=O)[C@H](CCC(N)=O)NC(=O)c2cc([N+](=O)[O-])cc(I)c2NCCC[C@@H](C(N)=O)NC1=O,50µM,.,?,.,.
CCOc1ccc(Cc2n[nH]c(=S)n2N)cc1,?,56.2µM,?,.,.
CCc1nnc(NS(=O)(=O)c2ccc(N/C=C\C(=O)c3ccc(C)cc3)cc2)s1,.,.,?,.,.
O=C(CSC1CCCCC1)c1ccccc1Br,/,/,35µM,/,/
COc1cc(Cl)c(C)cc1NC(=O)c1cc(=O)n2c(nc3ccccc32)s1,/,/,45µM,/,/
c1ccc(-c2nccc(-c3ccc4c(c3)OCO4)n2)cc1,.,.,.,.,.
O=[N+]([O-])c1ccc(/C=N/O)cc1,/,/,.,/,/
O=C(Cn1nnc(-c2ccccc2)n1)N=Nc1c(O)[nH]c2ccccc12,.,89µM,.,.,.
CCn1cnc2c1c(=O)n(Cc1c(C)noc1C)c(=O)n2Cc1ccccc1,/,/,.,/,/
O=C1/C(=C\c2cccc([N+](=O)[O-])c2O)SC(=S)N1Cc1ccccc1,2µM,?,?,?,.
Cn1nc(C(=O)Nc2nc(-c3ccccn3)cs2)c2ccccc2c1=O,4.5µM,/,.,?,.
Cc1ccc(NC(=O)CSCC(=O)N(C)CC(=O)Nc2cccc(F)c2)cc1,44.7µM,/,?,.,.
CCN(CC)c1ccc(C(=C2C=CC(=[N+](CC)CC)C=C2)c2ccc(N(CC)CC)cc2)cc1,/,/,.,?,.
Cc1c(C(=O)NC2CCN(Cc3ccccc3)C2)oc2ccc(Br)cc12 (configuration not stated),35µM,.,?,.,.
Cc1ccc(Sc2ccc(Cl)nn2)cc1,/,/,.,/,/
O=C(Nc1nc(-c2ccco2)c(-c2ccco2)s1)C1CC(=O)N(c2ccc3c(c2)OCCO3)C1 (configuration not stated),?,10µM,?,?,.
SMILES,G9a inh,Sfp PPTase inh,ALOX12 inh,VDR inh,GRP78 ERSR act
N#CC1=C2SCN(c3ccccc3)CN2C(=O)CC1c1ccccc1Cl (configuration not stated),1.41µM,1µM,?,28.2µM,.
Cn1cc(C(=O)NCCc2noc(-c3ccncc3)n2)cn1,/,/,.,/,/
CCN(c1ccc(NC(=O)CCc2nc3sc4c(c3c(=O)[nH]2)CCCC4)cc1)C(C)C,2.2µM,/,?,.,.
Cc1cccc(OCCCCCNCCO)c1,.,.,.,.,.
COc1cc(/C=C(/C#N)c2ccc(C(F)(F)F)cn2)ccc1O,/,/,8.9µM,/,/
O=[N+]([O-])c1ccc(OCc2cccc(COc3ccc([N+](=O)[O-])cc3)n2)cc1,.,?,.,.,.
CS(=O)(=O)c1ccc2nc(NC(=O)CCNC(=O)c3ccc([N+](=O)[O-])cc3)sc2c1,40µM,/,.,.,.
O=C(CSc1nnc(CNc2ccc(F)cc2)n1Cc1ccco1)NC1CC1,?,56µM,.,.,.
